Data from PubChem BioAssay (NCATS).
Values joined by “and” are separate entries in the source; they are usually repeats but may differ in a detail not shown here. Equal entries are not always repeated. Inconclusive results are not listed. Where a call stands in place of a potency, no number is given. Active and inactive are the calls of the source. Unless noted, the call rests on the fitted dose curve; in most records, active means well fitted curve in the direction sought with a large enough effect; inconclusive means small, poorly fitted or top-dose-only effect, or another doubt; inactive means no such curve, though single readings can be large; an effect the other way counts as inactive or inconclusive.

Tests used:
[1] = AP1 Signaling Pathway (AID 357; active means well fitted curve in either direction with a large enough effect, not every such curve was filed as active;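 further: ME-180 reporter cells stimulated with EGF at its EC50 level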); conditions: ME-180 AP-1-bla reporter, EGF-induced, beta-lactamase ratio, 5 h
How it was run: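 Beta-lactamase reporter under AP-1 response element, ME-180 background. Stimulus: EC50 EGF. Compound exposure 5 h, 37 °C. Detection: CCF4, 2.5 h RT, 460/530 nm. Values: AC50 from titration.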

[2] = target: Cytochrome P450 1A2 (Homo sapiens) (UniProt P05177); experiment: p450-cyp1a2 (AID 410; calls by dose curve; further: potency means the concentration at half of the fitted maximal effect)
How it was run: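 20nM CYP1A2, 100uM Luciferin-ME (=Km), 100mM KPO4; cpd 10 min RT; +NADPH regen, 60 min RT; stop/detect 20 min; luminescence. Normalized to furafylline 57 uM = full inhibition.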

[3] = NFAT Signaling Pathway (AID 444; active means well fitted curve in either direction with a large enough effect, not every such curve was filed as active;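 further: carbachol stimulus at about its EC50 of 1 µM final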); conditions: Jurkat NFAT-bla M1, carbachol, beta-lactamase ratio, 5 h
How it was run: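 Jurkat cells with NFAT-driven β-lactamase reporter and co-expressed M1 receptor, stimulated with carbachol (final 1 uM, ~EC50), compound titration, 5 h at 37 °C. CCF4 loaded 1 h at RT; 460/530 nm ratio gave %activity and AC50.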

[4] = Stat Signaling Pathway (AID 446; active means well fitted curve in either direction with a large enough effect, not every such curve was filed as active;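 further: ME-180 cervical cancer cells given 40 pM IL-6 alongside compound; SIE-controlled beta-lactamase reporter measured as 460/530 nm FRET emission ratio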); conditions: ME-180 (cervical carcinoma) SIE beta-lactamase reporter, IL-6 stimulated, 5 h; at 17.2 µM (top of the series)
How it was run: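 Overnight-plated ME-180 cells bearing a STAT Inducible Element beta-lactamase reporter; 5 h co-exposure to compound and 40 pM IL-6; values normalized to 300 pM IL-6 and 125 nM JAK inhibitor controls.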

[5] = target: Glucocorticoid receptor (Homo sapiens) (UniProt P04150); experiment: GR-GFP Redistribution (AID 450;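 active means compounds whose dose series gives a full or clear partial fitted curve of increased nuclear translocation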; further: potency means the concentration at half of the fitted maximal effect); conditions: U2OS GR-GFP nuclear translocation, laser cytometry, 2 h
[6] = target: Glucocorticoid receptor (Homo sapiens) (UniProt P04150); experiment: GR-EFC Redistribution (AID 451; calls by dose curve; further: potency means the concentration at half of the fitted maximal effect); conditions: CHO-K1 GR-EFC translocation, beta-gal luminescence, 2 h
How it was run: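 CHO-K1 cells expressing nuclear EA and GR-ED fragments of b-gal; compounds titrated up to 46 uM final, 2 h at 37 C. GR nuclear translocation read as complemented b-gal luminescence after 1 h RT detection.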

[7] = target: Mitogen-activated protein kinase 10 (Mus musculus) (UniProt Q61831); experiment: JNK3 AlphaScreen Assay (AID 530; active means well fitted curve in either direction with a large enough effect, not every such curve was filed as active;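 further: kinase came from lysate of stimulated human HepG2 cells; signal reports phosphorylation of biotinylated GST-cJun 1-79 at Ser73 with 10 µM ATP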)
How it was run: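 HepG2 lysate (IL-1b/TNFa pre-activated) + biotin-GST-cJun 1-79 + anti-pSer73 cJun; cpd titration, 15 min RT; ATP 10 uM start; Tris pH 7.6, MgCl2, DTT, vanadate; beads in EDTA buffer; AlphaScreen.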

[8] = target: 3',5'-cyclic-AMP phosphodiesterase 4B (Homo sapiens) (UniProt Q07343); experiment: qHTS Assay for Inhibitors of PDE-IV (AID 607; active means well fitted activation curve with a large enough effect in the main read-out, with a control signal flat, not every such curve was filed as active)
How it was run: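 Live HEK293 cells with a modified cyclic nucleotide-gated (CNG) channel report intracellular cAMP via membrane-potential dye fluorescence (ex 535/em 590 nm). Endogenous PDE-IV was targeted. Compounds were tested at up to 22.9 uM final; RO 20-1724 100 uM served as control.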

[9] = target: Guanine nucleotide-binding protein G(i) subunit alpha-1 (Homo sapiens) (UniProt P63096); experiment: qHTS Assay for Inhibitors of RGS12 GoLoco Motif Activity (Green Fluorophore) (AID 879);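 further: negative values mean loss of peptide binding seen as reduced polarization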
How it was run: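 A drop in FITC polarization marked displacement of the FITC-tagged RGS12 GoLoco peptide (10 nM) from Gαi1 (50 nM). Compounds were incubated 10 min at room temperature in Tris pH 7.5 buffer containing 150 mM NaCl, 0.1 mM GDP and 0.05% NP40; unlabeled peptide titration served as control.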

[10] = target: Cytochrome P450 2C9 (Homo sapiens) (UniProt P11712); experiment: qHTS Assay for Inhibitors and Substrates of Cytochrome P450 2C9 (AID 883); further: nearly all actives have a fitted effect of over 60% in size
How it was run: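 Human CYP2C9 (10nM) with Luciferin-H at 100uM (its KM) in 25mM KPO4; compound preincubated 10 min at 37C, then NADPH regeneration for 60 min at 37C. Luciferin read by luminescence after detection reagent; normalized to 57uM sulphaphenazole as full inhibition.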

[11] = target: Cytochrome P450 3A4 (Homo sapiens) (UniProt P08684); experiment: qHTS Assay for Activators of Cytochrome P450 3A4 (AID 885); further: nearly all actives have a fitted effect of over 65% in size
How it was run: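 Using 20nM recombinant human CYP3A4 in potassium phosphate (200mM), substrate Luciferin-PPXE at 25uM, luminescent luciferin detection followed a 60-min RT NADPH reaction; data scaled to 57 uM ketoconazole.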

[12] = target: Cytochrome P450 2D6 (Homo sapiens) (UniProt P10635); experiment: qHTS Assay for Inhibitors and Substrates of Cytochrome P450 2D6 (AID 891); further: potency means the concentration at half of the fitted maximal effect; nearly all actives have a fitted effect of over 60% in size
How it was run: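 Luminescent read-out of luciferin formed by 5 nM human CYP2D6 demethylating 30 uM Luciferin-ME EGE (Km level) over 60 min at room temperature after NADPH regeneration addition. Data normalized to full inhibition by 1.43 uM quinidine.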

[13] = target: Cytochrome P450 2C19 (Homo sapiens) (UniProt P33261); experiment: qHTS Assay for Inhibitors and Substrates of Cytochrome P450 2C19 (AID 899); further: potency means the concentration at half of the fitted maximal effect; nearly all actives have a fitted effect of over 60% in size
How it was run: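 5 nM human CYP2C19 with 10uM Luciferin-H EGE (at KM) in 50mM KPO4, compound preincubated 10 min at 37C, then NADPH regeneration for 60 min at 37C. Luciferin read by luminescence after detection reagent; normalized to 57uM ketoconazole as full inhibition.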

[14] = qHTS Assay for Identification of Small Molecule Agonists for Thrombopoietin (TPO) Signaling Pathway (AID 917)
How it was run: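 Ba/F3 (mouse) + hTPO receptor + GpIIb-promoter luciferase; IL-3 withdrawn overnight; compound + 26 pM TPO (EC50), 24 hrs, 37 C, 5% CO2; Steadylite luminescence, 10 min RT.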

[15] = target: Muscarinic acetylcholine receptor M1 (Rattus norvegicus) (UniProt P08482); experiment: qHTS Assay for Antagonists of Acetylcholine Muscarinic M1 Receptor: Measurement of IP-One Response (AID 944); further: nearly all actives have a fitted effect of over 75% in size
How it was run: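 Read-out: HTRF competition between d2-IP1 and Eu-cryptate anti-IP1 antibody, emission 620 and 665 nm. Stimulus was carbachol, EC80 (200 nM), for 30 min in M1-CHO cells (rat receptor), after 10 min compound pre-treatment.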

[16] = target: Pyruvate kinase PKM (Homo sapiens) (UniProt P14618); experiment: qHTS Assay for Activators of Human Muscle Pyruvate Kinase (AID 954; active means well fitted curve in the direction sought with a large enough effect, not every such curve was filed as active)
How it was run: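 Screening used highly purified human pyruvate kinase M2 under submaximal activity, with PEP at its Km and ADP below Km. After an hour at room temperature, ATP was read by luciferase luminescence.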

[17] = target: alpha-glucosidase (Oryza sativa, rice) (UniProt Q653V4); experiment: Counterscreen for Glucocerebrosidase Inhibitors: qHTS Assay for Rice alpha-Glucosidase at pH 5.0 (AID 997)
How it was run: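 Endpoint fluorogenic assay at pH 5.0: compounds (0.7 nM to 77 uM) titrated against 4 nM rice enzyme and 400 uM 4-MU-alpha-glucoside for 20 min at room temperature; NaOH/glycine stop, read ex 365/em 440 nm, Hill-fitted AC50.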

[18] = qHTS Assay for Lipid Storage Modulators (AID 1519; calls by dose curve); conditions: Drosophila S3 cells, BODIPY lipid droplet/cell ratio, laser cytometry, cells loaded with oleic acid
How it was run: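 Cells seeded at 5,000 per well were treated with compounds over a concentration series and loaded with oleic acid (400 uM, as added). Lipid droplet fluorescence (488 nm excitation, 500-530 nm channel) was read by laser-scanning cytometry and normalized to 20 uM Triacsin C.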

[19] = target: DNA dC->dU-editing enzyme APOBEC-3G (Homo sapiens) (UniProt Q9HC16); experiment: qHTS for inhibitors of Vif-A3G interactions: Validation (AID 588379)
How it was run: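 Yellow fluorescence (Ex 488, Em 500-530) of Vif-coexpressing HeLa A3G-eYFP cells, scanned by Acumen cytometer, reports blocked A3G degradation. Cells plated at 700/well overnight at 37 deg C before compound addition, then a further overnight compound incubation at 37 deg C.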

[20] = test system: Zika virus NS2B-NS3 protease; experiment: Primary screen GU AMC qHTS for Zika virus inhibitors (AID 1347154); further: nearly all actives have a fitted effect of over 70% in size
How it was run: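 Unlinked Zika NS2B hydrophilic domain–NS3 protease complex at 25 nM in 10 mM Tris-HCl pH 8.0, 0.01% Tween 20, with an AMC peptide substrate. Fluorescence change (340/450 nm) over 15 min at room temperature, normalized to controls, fitted to 4-parameter Hill.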

[21] = target: Rap guanine nucleotide exchange factor 3 (Homo sapiens) (UniProt O95398); experiment: Confirmatory qHTS for agonist of cAMP-regulated guanine nucleotide exchange factor 3 (EPAC1) (AID 1645881);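 further: EPAC1 catalysed release of BODIPY-GDP from Rap1B seen as fluorescence loss; nearly all actives have a fitted effect of over 75% in size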
[22] = target: Rap guanine nucleotide exchange factor 4 (Homo sapiens) (UniProt Q8WZA2); experiment: Confirmatory qHTS for agonist of cAMP-regulated guanine nucleotide exchange factor 4 (EPAC2) (AID 1645884);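 further: nucleotide exchange releases bodipy-GDP from Rap1 and this lowers its fluorescence; nearly all actives have a fitted effect of over 65% in size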

Sequence of Cytochrome P450 2C19 (Homo sapiens) (P33261 whole entry, looked up): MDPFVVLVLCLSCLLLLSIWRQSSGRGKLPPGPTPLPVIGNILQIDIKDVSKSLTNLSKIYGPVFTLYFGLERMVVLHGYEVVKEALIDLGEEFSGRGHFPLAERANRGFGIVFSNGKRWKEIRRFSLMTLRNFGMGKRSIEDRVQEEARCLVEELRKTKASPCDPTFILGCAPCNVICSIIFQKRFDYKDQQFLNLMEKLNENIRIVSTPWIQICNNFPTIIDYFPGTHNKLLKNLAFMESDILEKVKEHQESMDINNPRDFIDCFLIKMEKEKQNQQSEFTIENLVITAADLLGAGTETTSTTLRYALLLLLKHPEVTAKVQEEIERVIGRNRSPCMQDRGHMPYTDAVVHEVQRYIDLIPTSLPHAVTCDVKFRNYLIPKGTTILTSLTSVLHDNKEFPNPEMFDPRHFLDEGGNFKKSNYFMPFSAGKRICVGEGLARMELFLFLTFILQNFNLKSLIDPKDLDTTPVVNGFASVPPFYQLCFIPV
Sequence of Glucocorticoid receptor (Homo sapiens) (P04150 whole entry, looked up, the tested form may be a part): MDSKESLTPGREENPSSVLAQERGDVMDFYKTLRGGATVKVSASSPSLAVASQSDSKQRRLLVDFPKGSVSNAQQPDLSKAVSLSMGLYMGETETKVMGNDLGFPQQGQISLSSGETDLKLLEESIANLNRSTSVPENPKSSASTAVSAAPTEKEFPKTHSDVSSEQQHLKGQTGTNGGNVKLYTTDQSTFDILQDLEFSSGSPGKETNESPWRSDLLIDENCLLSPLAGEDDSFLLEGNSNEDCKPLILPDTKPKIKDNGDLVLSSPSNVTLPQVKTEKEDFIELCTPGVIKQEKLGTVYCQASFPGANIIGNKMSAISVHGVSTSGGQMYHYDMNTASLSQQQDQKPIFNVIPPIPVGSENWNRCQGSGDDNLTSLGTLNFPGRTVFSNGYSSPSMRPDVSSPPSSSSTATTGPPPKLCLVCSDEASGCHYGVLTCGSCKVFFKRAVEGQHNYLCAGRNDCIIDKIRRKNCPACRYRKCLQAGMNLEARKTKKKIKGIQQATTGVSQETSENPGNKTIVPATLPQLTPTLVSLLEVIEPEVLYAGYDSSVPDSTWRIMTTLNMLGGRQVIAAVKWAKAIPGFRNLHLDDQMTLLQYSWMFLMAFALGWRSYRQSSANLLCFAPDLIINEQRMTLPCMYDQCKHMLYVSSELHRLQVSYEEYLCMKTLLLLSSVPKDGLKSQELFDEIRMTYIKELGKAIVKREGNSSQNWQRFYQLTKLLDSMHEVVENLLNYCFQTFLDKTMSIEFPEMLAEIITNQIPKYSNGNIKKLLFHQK
Sequence of Cytochrome P450 2D6 (Homo sapiens) (P10635 whole entry, looked up): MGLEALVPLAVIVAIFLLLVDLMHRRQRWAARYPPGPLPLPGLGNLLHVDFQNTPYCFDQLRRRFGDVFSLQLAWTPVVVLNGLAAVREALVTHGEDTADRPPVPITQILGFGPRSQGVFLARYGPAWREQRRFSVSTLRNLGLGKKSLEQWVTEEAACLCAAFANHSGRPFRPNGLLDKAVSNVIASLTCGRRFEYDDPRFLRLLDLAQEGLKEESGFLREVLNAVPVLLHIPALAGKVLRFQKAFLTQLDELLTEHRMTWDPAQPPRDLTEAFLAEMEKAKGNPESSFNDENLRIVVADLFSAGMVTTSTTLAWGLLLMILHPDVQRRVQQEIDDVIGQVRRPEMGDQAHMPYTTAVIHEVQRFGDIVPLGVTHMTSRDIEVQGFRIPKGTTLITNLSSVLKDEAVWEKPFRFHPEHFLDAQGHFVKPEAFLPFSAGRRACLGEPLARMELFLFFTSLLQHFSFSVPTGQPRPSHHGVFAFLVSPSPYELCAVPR
Sequence of Cytochrome P450 2C9 (Homo sapiens) (P11712 whole entry, looked up): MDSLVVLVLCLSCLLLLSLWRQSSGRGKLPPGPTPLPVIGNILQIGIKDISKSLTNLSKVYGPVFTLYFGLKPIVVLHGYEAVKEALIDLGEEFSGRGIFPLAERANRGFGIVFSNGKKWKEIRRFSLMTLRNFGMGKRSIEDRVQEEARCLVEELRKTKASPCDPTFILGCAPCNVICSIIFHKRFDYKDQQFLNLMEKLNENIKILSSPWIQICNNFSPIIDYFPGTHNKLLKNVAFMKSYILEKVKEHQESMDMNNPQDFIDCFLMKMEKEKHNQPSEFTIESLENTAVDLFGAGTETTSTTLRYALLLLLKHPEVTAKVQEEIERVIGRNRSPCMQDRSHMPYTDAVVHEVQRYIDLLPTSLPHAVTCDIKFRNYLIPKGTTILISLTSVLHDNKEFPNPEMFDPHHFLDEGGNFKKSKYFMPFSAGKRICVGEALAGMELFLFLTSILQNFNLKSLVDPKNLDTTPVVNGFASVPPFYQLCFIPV
Sequence of 3',5'-cyclic-AMP phosphodiesterase 4B (Homo sapiens) (Q07343 whole entry, looked up): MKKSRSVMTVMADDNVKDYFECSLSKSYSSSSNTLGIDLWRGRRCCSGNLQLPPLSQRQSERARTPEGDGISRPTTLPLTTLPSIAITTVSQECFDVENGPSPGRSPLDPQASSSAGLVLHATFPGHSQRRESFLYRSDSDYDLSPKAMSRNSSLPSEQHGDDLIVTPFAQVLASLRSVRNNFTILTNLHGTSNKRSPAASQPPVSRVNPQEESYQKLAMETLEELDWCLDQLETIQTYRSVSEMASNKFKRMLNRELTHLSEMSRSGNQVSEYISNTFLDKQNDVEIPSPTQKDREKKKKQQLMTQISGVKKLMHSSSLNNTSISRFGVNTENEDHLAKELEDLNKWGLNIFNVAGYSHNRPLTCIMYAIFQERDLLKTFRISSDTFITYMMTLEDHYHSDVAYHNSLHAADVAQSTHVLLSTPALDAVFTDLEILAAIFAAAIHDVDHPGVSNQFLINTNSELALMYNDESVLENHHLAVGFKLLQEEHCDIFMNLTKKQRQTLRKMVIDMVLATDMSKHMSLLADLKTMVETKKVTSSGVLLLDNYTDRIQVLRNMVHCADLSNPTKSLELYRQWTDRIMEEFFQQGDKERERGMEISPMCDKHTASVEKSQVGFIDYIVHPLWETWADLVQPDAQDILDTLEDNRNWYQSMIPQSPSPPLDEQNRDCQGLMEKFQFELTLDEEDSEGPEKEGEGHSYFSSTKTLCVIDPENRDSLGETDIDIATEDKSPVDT
Sequence of Cytochrome P450 1A2 (Homo sapiens) (P05177 whole entry, looked up): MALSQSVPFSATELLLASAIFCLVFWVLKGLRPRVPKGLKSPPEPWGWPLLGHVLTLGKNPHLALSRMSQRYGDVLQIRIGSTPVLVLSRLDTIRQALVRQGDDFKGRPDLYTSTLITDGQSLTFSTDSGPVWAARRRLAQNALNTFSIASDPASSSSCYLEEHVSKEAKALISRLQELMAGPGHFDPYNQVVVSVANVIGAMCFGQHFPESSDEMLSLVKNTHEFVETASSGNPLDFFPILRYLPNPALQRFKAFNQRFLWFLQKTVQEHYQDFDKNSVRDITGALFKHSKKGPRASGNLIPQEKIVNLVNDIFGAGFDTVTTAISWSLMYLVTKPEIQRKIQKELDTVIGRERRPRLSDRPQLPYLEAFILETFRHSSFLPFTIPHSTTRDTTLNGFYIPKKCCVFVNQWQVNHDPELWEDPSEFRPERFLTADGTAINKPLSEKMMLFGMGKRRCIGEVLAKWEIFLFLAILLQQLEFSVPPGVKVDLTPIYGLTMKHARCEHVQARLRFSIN
Sequence of Rap guanine nucleotide exchange factor 3 (Homo sapiens) (O95398 whole entry, looked up): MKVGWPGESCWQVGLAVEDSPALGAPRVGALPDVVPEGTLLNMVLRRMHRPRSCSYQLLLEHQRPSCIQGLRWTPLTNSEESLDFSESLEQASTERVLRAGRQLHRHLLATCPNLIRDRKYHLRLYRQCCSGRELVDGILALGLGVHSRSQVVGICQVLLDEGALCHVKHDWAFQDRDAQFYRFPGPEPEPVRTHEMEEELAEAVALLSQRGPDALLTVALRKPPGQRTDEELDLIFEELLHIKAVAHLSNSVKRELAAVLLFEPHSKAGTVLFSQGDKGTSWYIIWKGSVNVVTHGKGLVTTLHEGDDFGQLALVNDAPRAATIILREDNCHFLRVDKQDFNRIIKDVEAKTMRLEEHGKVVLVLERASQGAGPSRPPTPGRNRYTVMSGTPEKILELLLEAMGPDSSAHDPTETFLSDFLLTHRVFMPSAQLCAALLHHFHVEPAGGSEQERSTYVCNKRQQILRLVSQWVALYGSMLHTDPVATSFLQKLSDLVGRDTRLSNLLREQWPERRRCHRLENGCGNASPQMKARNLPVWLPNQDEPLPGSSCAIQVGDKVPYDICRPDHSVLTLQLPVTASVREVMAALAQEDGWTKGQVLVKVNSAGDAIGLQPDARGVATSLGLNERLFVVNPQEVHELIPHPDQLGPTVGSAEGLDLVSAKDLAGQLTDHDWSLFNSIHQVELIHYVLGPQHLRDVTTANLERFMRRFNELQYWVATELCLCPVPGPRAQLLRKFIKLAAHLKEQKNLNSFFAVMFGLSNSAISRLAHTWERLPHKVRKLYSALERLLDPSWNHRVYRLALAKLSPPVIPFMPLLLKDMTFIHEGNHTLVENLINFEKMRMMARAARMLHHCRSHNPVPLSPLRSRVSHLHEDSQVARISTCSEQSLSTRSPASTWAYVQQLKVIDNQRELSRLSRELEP
Sequence of Muscarinic acetylcholine receptor M1 (Rattus norvegicus) (P08482 whole entry, looked up): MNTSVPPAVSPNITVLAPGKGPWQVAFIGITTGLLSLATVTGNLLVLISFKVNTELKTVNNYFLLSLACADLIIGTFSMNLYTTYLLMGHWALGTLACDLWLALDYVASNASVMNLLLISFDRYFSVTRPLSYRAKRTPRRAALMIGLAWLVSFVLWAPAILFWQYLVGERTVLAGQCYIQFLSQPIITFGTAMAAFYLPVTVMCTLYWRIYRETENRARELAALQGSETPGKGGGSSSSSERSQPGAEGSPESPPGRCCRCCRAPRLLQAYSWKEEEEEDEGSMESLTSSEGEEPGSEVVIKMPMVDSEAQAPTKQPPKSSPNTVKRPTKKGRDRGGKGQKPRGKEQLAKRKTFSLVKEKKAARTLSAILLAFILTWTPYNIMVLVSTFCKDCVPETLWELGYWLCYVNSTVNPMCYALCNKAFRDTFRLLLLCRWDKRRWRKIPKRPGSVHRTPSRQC

COc1ccccc1N1CCN(C[C@@H](O)COc2cccc3ccccc23)CC1
activity change, negative = inhibition ([1]; at 17.2 µM (top of the series)): 4.94% (inactive) | activity change, negative = inhibition ([1]; at 38 µM (top of the series)): 2.88% (inactive) | Potency [2]: 20 µM (active) and 31.6 µM (active) | activity change, negative = inhibition ([3]; at 17.2 µM (top of the series)): -8.94% (inactive) | activity change, negative = inhibition ([3]; at 38 µM (top of the series)): -1.67% (inactive) | activity, negative = inhibition [4]: -4.93% (inactive) | Potency [5]: > 46 µM (inactive) and > 20.6 µM (inactive) | Potency [6]: > 46 µM (inactive) and > 20.6 µM (inactive) | Potency [7]: inactive | Potency [8]: inactive | outcome [9]: inactive | Potency [10]: inactive | Potency [11]: inactive | Potency [12]: 794 nM (active) and 316 nM (active) and 126 nM (active) | Potency [13]: 6.31 µM (active) and 7.94 µM (active) and 1.58 µM (active) | Potency [14]: inactive | Potency [15]: inactive | outcome [16]: inactive | outcome [17]: inactive | activity change, negative = inhibition ([18]; at 25.7 µM (top of the series)): -0.494% (inactive) | max response ([18]; measured here: cell count channel max response): -0.0145% | max response ([18]; measured here: lipid channel max response): -0.579% | Potency [19]: inactive | Potency [20]: inactive | outcome [21]: inactive | outcome [22]: inactive
